Assay results: PubChem BioAssay AID1159580 (chemical genetic matrix, 2015)
Out of some 5,500 compounds screened, about 2,000 (36%) were called active. Not shown: some 18% with an inconclusive outcome. Rule as the data show it: active = normalized growth mostly below about 0.91 (no sharp cut-off); inconclusive = no clear call, values can overlap the other calls; inactive = mostly above about 0.92. The list shows a part of the results.

Assay: chemical genetic growth profiling, strain panel (AID 1159580);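 also: tested at 20 µM; growth read once vehicle control cultures reached saturation at 30 °C; 1 = growth at the plate median or of vehicle wells; lower values mean less growth of the strain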
Conditions: growth OD
[1] = S. cerevisiae deletion strains, locus YAL013W, strain DEP1, hits give low values
[2] = S. cerevisiae deletion strains, locus YBR229C, strain ROT2, hits give low values
[3] = S. cerevisiae deletion strains, locus YDL101C, strain DUN1, hits give low values
[4] = S. cerevisiae deletion strains, locus YDR150W, strain NUM1, hits give low values
[5] = S. cerevisiae deletion strains, locus YEL061C, strain CIN8, hits give low values
[6] = S. cerevisiae deletion strains, locus YGR078C, strain PAC10, hits give low values
[7] = S. cerevisiae deletion strains, locus YHR030C, strain SLT2, hits give low values
[8] = S. cerevisiae deletion strains, locus YJR043C, strain POL32, hits give low values
[9] = S. cerevisiae deletion strains, locus YJR075W, strain HOC1, hits give low values
[10] = S. cerevisiae deletion strains, locus YLR039C, strain RIC1, hits give low values
[11] = S. cerevisiae deletion strains, locus YLR262C, strain YPT6, hits give low values
[12] = S. cerevisiae deletion strains, locus YMR263W, strain SAP30, hits give low values
[13] = S. cerevisiae deletion strains, locus YMR307W, strain GAS1, hits give low values
[14] = S. cerevisiae deletion strains, locus YNL153C, strain GIM3, hits give low values
[15] = S. cerevisiae deletion strains, locus YNL322C, strain KRE1, hits give low values
[16] = S. cerevisiae deletion strains, locus YOL006C, strain TOP1, hits give low values
[17] = S. cerevisiae deletion strains, locus YPL055C, strain LGE1, hits give low values
[18] = S. cerevisiae deletion strains, locus YPL241C, strain CIN2, hits give low values

Measured: normalized growth

CCCCCCC(C)OC(=O)COc1cc(Cl)c(Cl)cc1Cl (stereo not given)
inactive: [1] 0.994 | S. cerevisiae deletion strains, locus YBR021W, strain FUR4, hits give low values 0.985 | [2] 1 | S. cerevisiae deletion strains, locus YCL029C, strain bik1, hits give low values 0.992 | S. cerevisiae deletion strains, locus YDL035C, strain GPR1, hits give low values 1 | S. cerevisiae deletion strains, locus YDL074C, strain BRE1, hits give low values 1 | [3] 1 | S. cerevisiae deletion strains, locus YDL134C, strain PPH21, hits give low values 1.01 | S. cerevisiae deletion strains, locus YDL185W, strain tfp1, hits give low values 0.995 | S. cerevisiae deletion strains, locus YDL192W, strain arf1, hits give low values 0.995 | S. cerevisiae deletion strains, locus YDR101C, strain arx1, hits give low values 0.993 | [4] 1 | S. cerevisiae deletion strains, locus YDR162C, strain NBP2, hits give low values 0.964 | S. cerevisiae deletion strains, locus YDR318W, strain mcm21, hits give low values 0.989 | S. cerevisiae deletion strains, locus YDR388W, hits give low values 0.992 | S. cerevisiae deletion strains, locus YDR502C, strain sam2, hits give low values 0.997 | [5] 1 | S. cerevisiae deletion strains, locus YER110C, hits give low values 0.993 | S. cerevisiae deletion strains, locus YER155C, strain BEM2, hits give low values 0.984 | S. cerevisiae deletion strains, locus YER167W, strain BCK2, hits give low values 0.995 | S. cerevisiae deletion strains, locus YGL078C, strain dbp3, hits give low values 0.985 | S. cerevisiae deletion strains, locus YGL086W, strain mad1, hits give low values 0.988 | S. cerevisiae deletion strains, locus YGL248W, strain PDE1, hits give low values 0.993 | [6] 0.995 | S. cerevisiae deletion strains, locus YGR135W, strain pre9, hits give low values 0.994 | S. cerevisiae deletion strains, locus YGR229C, strain SMI1, hits give low values 0.952 | S. cerevisiae deletion strains, locus YGR252W, strain gcn5, hits give low values 0.99 | [7] 0.978 | S. cerevisiae deletion strains, locus YHR079C, strain IRE1 (second series), hits give low values 0.986 | S. cerevisiae deletion strains, locus YHR094C, strain hxt1, hits give low values 0.983 | S. cerevisiae deletion strains, locus YHR129C, strain ARP1, hits give low values 1 | S. cerevisiae deletion strains, locus YHR200W, strain rpn10, hits give low values 0.987 | S. cerevisiae deletion strains, locus YIL066C, strain RNR3, hits give low values 0.975 | S. cerevisiae deletion strains, locus YIL073C, strain SPO22, hits give low values 0.948 | S. cerevisiae deletion strains, locus YIL125W, strain kgd1, hits give low values 0.988 | S. cerevisiae deletion strains, locus YIR030C, strain dcg1, hits give low values 0.983 | S. cerevisiae deletion strains, locus YJL095W, strain BCK1, hits give low values 0.997 | S. cerevisiae deletion strains, locus YJL134W, strain LCB3, hits give low values 1.01 | S. cerevisiae deletion strains, locus YJL168C, strain set2, hits give low values 0.988 | S. cerevisiae deletion strains, locus YJL187C, strain SWE1 (second series), hits give low values 0.997 | [8] 0.988 | [9] 1.01 | S. cerevisiae deletion strains, locus YKL009W, strain mrt4, hits give low values 1 | S. cerevisiae deletion strains, locus YKL068W, hits give low values 0.989 | S. cerevisiae deletion strains, locus YKL085W, strain MDH1 (second series), hits give low values 0.986 | S. cerevisiae deletion strains, locus YKL085W, strain MDH1, hits give low values 0.986 | S. cerevisiae deletion strains, locus YKL190W, strain CNB1, hits give low values 1 | S. cerevisiae deletion strains, locus YKR001C, strain vps1, hits give low values 0.996 | [10] 0.95 | S. cerevisiae deletion strains, locus YLR058C, strain SHM2, hits give low values 0.999 | S. cerevisiae deletion strains, locus YLR102C, strain apc9, hits give low values 0.998 | [11] 0.946 | S. cerevisiae deletion strains, locus YLR268W, strain sec22, hits give low values 0.99 | S. cerevisiae deletion strains, locus YLR330W, strain CHS5, hits give low values 1 | S. cerevisiae deletion strains, locus YLR342W, strain FKS1 (second series), hits give low values 1.05 | S. cerevisiae deletion strains, locus YLR371W, strain rom2, hits give low values 0.993 | S. cerevisiae deletion strains, locus YLR418C, strain cdc73, hits give low values 0.947 | S. cerevisiae deletion strains, locus YML016C, strain PPZ1, hits give low values 1.01 | S. cerevisiae deletion strains, locus YML032C, strain rad52, hits give low values 0.994 | S. cerevisiae deletion strains, locus YML124C, strain tub3, hits give low values 0.985 | S. cerevisiae deletion strains, locus YMR078C, strain ctf18, hits give low values 0.989 | S. cerevisiae deletion strains, locus YMR223W, strain ubp8, hits give low values 0.99 | [12] 1.01 | [13] 0.86 | S. cerevisiae deletion strains, locus YNL067W, strain RPL9B, hits give low values 0.994 | S. cerevisiae deletion strains, locus YNL128W, strain TEP1, hits give low values 0.995 | [14] 0.996 | S. cerevisiae deletion strains, locus YNL233W, strain BNI4, hits give low values 0.996 | S. cerevisiae deletion strains, locus YNL250W, strain rad50, hits give low values 0.982 | S. cerevisiae deletion strains, locus YNL271C, strain bni1, hits give low values 0.997 | S. cerevisiae deletion strains, locus YNL298W, strain CLA4, hits give low values 0.991 | S. cerevisiae deletion strains, locus YNL307C, strain MCK1, hits give low values 0.973 | [15] 1 | S. cerevisiae deletion strains, locus YNR052C, strain pop2, hits give low values 0.993 | [16] 0.963 | S. cerevisiae deletion strains, locus YOL012C, strain htz1 1.39 | S. cerevisiae deletion strains, locus YOL147C, strain pex11, hits give low values 0.984 | S. cerevisiae deletion strains, locus YOR061W, strain CKA2, hits give low values 1 | S. cerevisiae deletion strains, locus YOR069W, strain VPS5, hits give low values 1 | S. cerevisiae deletion strains, locus YOR136W, strain idh2, hits give low values 0.986 | S. cerevisiae deletion strains, locus YOR144C, strain elg1, hits give low values 0.986 | S. cerevisiae deletion strains, locus YOR184W, strain ser1, hits give low values 0.992 | S. cerevisiae deletion strains, locus YOR316C, strain cot1, hits give low values 0.994 | [17] 0.999 | [18] 0.999 | S. cerevisiae deletion strains, locus YPR119W, strain clb2, hits give low values 0.982 | S. cerevisiae deletion strains, locus YPR141C, strain kar3, hits give low values 0.997 | S. cerevisiae deletion strains, locus YPR163C, strain tif3, hits give low values 0.985 | S. cerevisiae deletion strains, locus YPR167C, strain met16, hits give low values 0.992 | S. cerevisiae deletion strains, strain wtn01, hits give low values 0.983 | S. cerevisiae strains, strain wild type, hits give low values 0.999

OC1(c2ccc(F)cc2)Cc2ccccc2C2=NCCN21 (stereo not given)
inactive: [1] 0.99 | [2] 0.987 | [3] 0.997 | [4] 0.932 | [5] 0.993 | [6] 0.98 | [7] 0.903 | S. cerevisiae deletion strains, locus YHR087W, strain rtc3, hits give low values 0.987 | S. cerevisiae deletion strains, locus YJL187C, strain SWE1, hits give low values 1.01 | [8] 1 | [9] 0.961 | [10] 0.975 | S. cerevisiae deletion strains, locus YLR058C, strain SHM2 (second series), hits give low values 0.983 | S. cerevisiae deletion strains, locus YLR085C, strain ARP6, hits give low values 0.954 | [11] 0.968 | S. cerevisiae deletion strains, locus YML094W, strain GIM5, hits give low values 0.982 | S. cerevisiae deletion strains, locus YMR219W, strain ESC1, hits give low values 0.998 | [12] 0.894 | [13] 0.925 | [14] 0.985 | S. cerevisiae deletion strains, locus YNL298W, strain CLA4 (second series), hits give low values 0.986 | [15] 0.992 | S. cerevisiae deletion strains, locus YNR030W, strain Alg12, hits give low values 0.98 | [16] 0.93 | [17] 0.866 | [18] 0.986 | S. cerevisiae deletion strains, locus YPR135W, strain CTF4, hits give low values 0.915

OC(CN1CCN(c2cccc(Cl)c2)CC1)C(c1ccccc1)c1ccccc1 (stereo not given)
active: S. cerevisiae deletion strains, locus YER002W, strain NOP16, hits give low values 1.19 [resistant] | S. cerevisiae deletion strains, locus YOR083W, strain WHI5 (second series), hits give low values 1.17 [resistant]
inactive: S. cerevisiae deletion strains, locus YAL040C, strain CLN3, hits give low values 0.979 | S. cerevisiae deletion strains, locus YCL061C, strain MRC1 (second series), hits give low values 0.986 | [4] 0.985 | [6] 1.01 | [12] 0.997 | [14] 0.992 | S. cerevisiae deletion strains, locus YNL175C, strain NOP13, hits give low values 1.09 | S. cerevisiae deletion strains, locus YNL197C, strain WHI3, hits give low values 0.992 | S. cerevisiae deletion strains, locus YNL224C, strain SQS1, hits give low values 1.01 | [15] 0.97
